Some test systems named below: HCI01; HCI03; HCI09; HCI11; HCI13; HCI16; UCD52; WHIM2; WHIM30.
Assay in all cases: cell viability (% of vehicle); higher = less cytotoxic
What all share (settings): 10 µM; 72 h

This passage reports cell viability results from the supplement of paper PMC6992640.

The structures appear in SMILES notation. ± gives the standard deviation of the averaged measurements.
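Note: PDX cells carrying CMV promoter-driven luciferase, viability read as total photon flux per second by IVIS imaging following D-luciferin, vehicle control 0.1% DMSO.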

Turning to `Cc1ncc(C[n+]2csc(CCO)c2C)c(N)n1.Cl.[Cl-]` [Thiamine HCl (Vitamin B1)], the cell viability was determined as 113 ± 8.6 with HCI01; 143 in the assay on HCI03 (cells of an ER-positive luminal breast cancer xenograft); 103 ± 16 in the assay on HCI09 (cells of a triple-negative luminal androgen receptor type breast cancer xenograft); 88.6 with HCI11; 59.8 ± 11 in the assay on HCI13 (cells of an ER-positive luminal breast cancer xenograft); 103 in the assay on HCI16 (cells of a triple-negative basal-like breast cancer xenograft). Also, the cell viability in the assay with UCD52 is 122 ± 39; with WHIM2 it was 149 ± 25; in the assay with WHIM30, 143 ± 3.5.
Take `O=C([O-])Cc1ccccc1Nc1c(Cl)cccc1Cl.[K+]` [Diclofenac Potassium]: the cell viability in the assay on HCI01 (cells of a triple-negative basal-like breast cancer xenograft) was 117 ± 9.3; in the assay with HCI03 it was 106; in the assay with HCI09, 100 ± 24; in the assay on HCI11 (cells of an ER-positive luminal breast cancer xenograft), 100; with HCI13, 65.9 ± 1.7; with HCI16 it was 114. The cell viability with UCD52 turned out to be 73.8 ± 2.9; with WHIM2, 109 ± 28; with WHIM30 it was 117 ± 39.
As for `COc1cc2c(cc1Cc1cccc(Cl)c1F)c(=O)c(C(=O)O)cn2C(CO)C(C)C` (stereo not given) [Elvitegravir (GS-9137)], the cell viability in the assay with HCI01 amounted to 114 ± 56; in the assay with HCI03 it was 86.7; in the assay on HCI09 it was 41.2 ± 36; in the assay on HCI11, 109; with HCI13, 47.4 ± 7.1; in the assay on HCI16, 124. The cell viability was found to be 77.8 ± 6.1 in the assay with UCD52, 73.8 ± 7.4 with WHIM2 and 159 ± 21 in the assay on WHIM30 (cells of a triple-negative basal-like breast cancer xenograft).
In the case of `CN1CCc2nc(C(=O)NC3CC(C(=O)N(C)C)CCC3NC(=O)C(=O)Nc3ccc(Cl)cn3)sc2C1.Cc1ccc(S(=O)(=O)O)cc1.O` (stereo not given) [Edoxaban tosylate monohydrate], the cell viability came to 102 ± 2.5 in the assay on HCI01; 92.1 with HCI03; 87.2 ± 11 in the assay on HCI09; 91.2 in the assay with HCI11; 109 ± 8.7 in the assay on HCI13; 81.1 with HCI16. The cell viability in the assay with UCD52 amounted to 88.8 ± 16; in the assay on WHIM2 (cells of a triple-negative basal-like breast cancer xenograft), 96.4 ± 8.8; in the assay with WHIM30, 120 ± 4.4.
As for `CC(=O)OCC(CCn1cnc2cnc(N)nc21)COC(C)=O` [Famciclovir], the cell viability in the assay on HCI01 stood at 112 ± 17; with HCI03, 114; in the assay on HCI09 it was 93.4 ± 4.1; in the assay with HCI11 it was 96.3; in the assay with HCI13, 123 ± 7.6; in the assay on HCI16 it was 136. Besides, the cell viability is 85.3 ± 8.4 in the assay on UCD52 (cells of a triple-negative basal-like breast cancer xenograft), 106 ± 7.2 in the assay on WHIM2 and 114 ± 2.1 with WHIM30.
Consider `NCCC(O)C(=O)NC1CC(N)C(OC2OC(CN)C(O)C(O)C2O)C(O)C1OC1OC(CO)C(O)C(N)C1O` (stereo not given) [Amikacin], for which the cell viability in the assay on HCI01 stood at 93.2 ± 16; with HCI03, 144; in the assay on HCI09, 105 ± 22; with HCI11, 95.3; with HCI13 it was 106 ± 16; with HCI16, 114. Moreover, the values for the cell viability in the assay with UCD52, in the assay with WHIM2 and with WHIM30 were 103 ± 11, 86.1 ± 8.6 and 117 ± 2.6, respectively.
Take `NC(=O)N1c2ccccc2C=Cc2ccccc21` [Carbamazepine]: the cell viability turned out to be 107 ± 2.9 with HCI01; 103 in the assay with HCI03; 94.3 ± 32 with HCI09; 106 in the assay on HCI11; 91.8 ± 1.1 in the assay on HCI13; 99.6 in the assay on HCI16. Further, the cell viability was found to be 85.8 ± 4.4 with UCD52, 75.2 ± 22 in the assay on WHIM2 and 98.8 ± 4.5 in the assay on WHIM30.
`Cl.N#Cc1ccc2[nH]cc(CCCCN3CCN(c4ccc5oc(C(N)=O)cc5c4)CC3)c2c1` [Vilazodone Hydrochloride]: the cell viability with HCI01 amounted to 135 ± 3.5; in the assay on HCI03, 103; with HCI09, 104 ± 18; with HCI11 it was 122; in the assay on HCI13, 113 ± 6.7; in the assay on HCI16, 166. In addition, the cell viability in the assay on UCD52 amounted to 111 ± 3.3; in the assay with WHIM2, 109 ± 20; with WHIM30, 112 ± 17.
Regarding `Clc1ccc2nsnc2c1NC1=NCCN1` [Tizanidine], the cell viability was 97.7 ± 3.7 in the assay on HCI01; 94.6 in the assay on HCI03; 149 ± 74 with HCI09; 110 in the assay on HCI11; 109 ± 26 with HCI13; 110 in the assay on HCI16. For the same molecule, the cell viability worked out at 101 ± 7.1 with UCD52, 82.1 ± 22 in the assay on WHIM2 and 91.9 ± 20 in the assay with WHIM30.
As to `Cl.O=C(Nc1ccccc1)OCC(CN1CCCCC1)OC(=O)Nc1ccccc1` (stereo not given) [Diperodon HCl], the cell viability in the assay with HCI01 was 99 ± 2.1; with HCI03, 124; in the assay on HCI09, 97.9 ± 2.3; with HCI11, 119; with HCI13, 162 ± 49; with HCI16, 138. The figures for the cell viability with UCD52, in the assay with WHIM2 and in the assay on WHIM30 were 84.2 ± 13, 94.3 ± 20 and 167 ± 16, respectively.
